About 3,000 (1%) of roughly 290,000 compounds were called active. Cut-off read from the data, not from the text of the source: active = inhibition mostly above about 36% (no sharp cut-off); inactive = mostly below about 34%. The full list was thinned out, with actives kept by preference.
These compounds were tested against T1, Nucleotide-binding oligomerization domain-containing protein 1, Homo sapiens (UniProt Q9Y239) (assay: inhibition of NOD1-driven NF-kB reporter – cell-based, luminescence, uHTS, primary screen (AID 1578)).
T1 sequence (whole entry): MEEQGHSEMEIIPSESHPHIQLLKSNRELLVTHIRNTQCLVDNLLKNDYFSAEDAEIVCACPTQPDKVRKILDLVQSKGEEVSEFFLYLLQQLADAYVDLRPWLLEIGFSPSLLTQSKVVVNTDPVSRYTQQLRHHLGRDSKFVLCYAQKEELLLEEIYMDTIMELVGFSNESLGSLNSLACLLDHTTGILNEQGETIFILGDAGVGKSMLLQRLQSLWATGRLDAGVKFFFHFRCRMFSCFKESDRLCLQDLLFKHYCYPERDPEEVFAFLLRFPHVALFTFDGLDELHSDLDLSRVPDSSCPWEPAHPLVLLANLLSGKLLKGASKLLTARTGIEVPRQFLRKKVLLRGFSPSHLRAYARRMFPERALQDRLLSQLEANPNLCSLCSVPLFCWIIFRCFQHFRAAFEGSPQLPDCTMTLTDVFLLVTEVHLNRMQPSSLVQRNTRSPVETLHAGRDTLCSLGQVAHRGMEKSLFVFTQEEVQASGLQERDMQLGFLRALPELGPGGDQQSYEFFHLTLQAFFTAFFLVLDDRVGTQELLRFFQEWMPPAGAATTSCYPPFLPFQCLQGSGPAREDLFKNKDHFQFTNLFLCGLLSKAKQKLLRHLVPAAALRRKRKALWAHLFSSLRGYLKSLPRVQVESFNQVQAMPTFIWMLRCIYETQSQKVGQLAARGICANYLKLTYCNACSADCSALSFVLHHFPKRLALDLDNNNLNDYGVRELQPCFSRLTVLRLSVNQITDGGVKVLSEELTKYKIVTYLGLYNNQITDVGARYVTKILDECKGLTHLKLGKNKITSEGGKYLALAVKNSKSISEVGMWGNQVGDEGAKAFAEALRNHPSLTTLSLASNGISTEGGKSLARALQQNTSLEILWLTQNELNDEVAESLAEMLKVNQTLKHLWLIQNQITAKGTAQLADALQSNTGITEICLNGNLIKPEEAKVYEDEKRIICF

outcome, active:
COc1ccc(NC(=O)c2ccc(-c3ccccc3)cc2)cc1NS(=O)(=O)c1ccc(F)cc1, O=C(N/N=C/c1ccc([N+](=O)[O-])s1)c1ccccc1Br, COc1ccc(CCNC(=O)C(C)n2nc(C)c3c(C)n(-c4ccc(C)cc4)nc3c2=O)c(OC)c1 (configuration not stated), Br.CCCCCCCCCCn1c2c(c(=N)c3c1CCC3)CCC2, Cc1ccc(C(=O)O/N=C(\N)c2ccccn2)c(C)c1, COc1ccc(-c2cc(C(F)(F)F)nc(S(C)(=O)=O)n2)cc1, O=C(/C(=C\c1ccccc1)c1nc2ccccc2[nH]1)c1ccc(Cl)cc1, O=C(NC1CCCC1)c1sc(=S)n2c1[nH]c(=O)c1ccccc12, O=C(Oc1c(Cl)cc(Cl)c2cccnc12)c1ccco1, Cn1c2c(c(=O)n(C)c1=O)C(C(F)(F)F)(C(F)(F)F)N=C(c1ccc(Cl)cc1)N2, Cc1ccc(NC(=O)CSc2nn(-c3ccccc3)c(=S)s2)cc1S(=O)(=O)N(C)C, COc1cc(NC(=O)COc2cc(O)c3c(c2)OC(C)(C)CC3=O)cc(OC)c1OC, CC(=O)c1cn(CCOc2cc(C)ccc2C)c2ccccc12, O=C(Nc1nnc(-c2cccs2)o1)c1cccc(C(F)(F)F)c1, Cc1ccc(-c2nn(CCC(=O)O)cc2/C=C\C(=O)c2ccc(Br)cc2)cc1, O=C(NCCCSc1ccccc1)c1cc(Br)ccc1O, COc1cccc(NS(=O)(=O)c2ccc3c(c2)CCN3C(C)=O)c1, N#CCc1ccc(NC(=O)c2ccc(CN3CCc4ccccc4C3)cc2)cc1, COc1ccc(-c2cncnc2-c2ccc(OC)cc2O)cc1, Oc1c(I)cc(I)c2cccnc12, CC(C)(C)c1cc(NC(=O)CCl)n(-c2ccccc2)n1, CCOC(=O)c1oc2ccc(S(=O)(=O)n3nc(-c4ccc(OC)cc4)cc3N)cc2c1C, Cc1ccc2cccc(NS(=O)(=O)c3ccccc3)c2n1, Cn1c(SC2=CS(=O)(=O)c3ccccc32)nc2ccccc21, COc1ccc(NC(=O)/C(Cl)=C(/Cl)S(=O)Cc2ccccc2Cl)cn1 (configuration not stated), COc1ccc(Cc2[nH]n3c(=O)c(Cl)c(C)nc3c2-c2ccccc2)cc1, C/C(=N\NC(=O)c1cccc2ccccc12)c1ccccn1, O=C(O)CCSc1nnc(-c2ccc3c(c2)OCO3)o1, Cc1ccc(Cl)c(NC(=O)COC(=O)c2ccccc2C(=O)c2ccc(Cl)c([N+](=O)[O-])c2)c1Cl, O=C(CNC(=O)OCc1ccccc1)Oc1cc2oc(=O)cc(-c3ccccc3)c2cc1Cl, CC(C)(C)c1ccc(C(=O)N2CCCCCC2=O)cc1, Cc1ccc(CSC(Nc2ccc(F)cc2)=C(C#N)C#N)cc1, CSc1nnc(NC(=O)c2nc(S(=O)(=O)Cc3ccc(C)cc3)ncc2Cl)s1, CCCCCCc1cc2cc(S(=O)(=O)c3ccc(F)c(Cl)c3)c(=O)oc2cc1O, Cc1c(C#N)c(NC(=O)CCl)n(Cc2ccccc2)c1C, COCCn1c(C)cc(C(=O)COC(=O)c2cccc(O)c2)c1C, COc1ccc(CCNc2cc(N3CCN(C(=O)c4ccccc4F)CC3)ccc2[N+](=O)[O-])cc1OC, Cn1c(=O)c2c(nc(NCc3ccco3)n2C/C=C/c2ccccc2)n(C)c1=O, Cc1cc(C(=O)N/N=C/c2cc(Br)ccc2OC(=O)c2ccccc2)n[nH]1, CC(=O)c1cn(CCOc2ccccc2C)c2ccccc12, Nc1ncnc(NCc2ccc(F)cc2)c1[N+](=O)[O-], COC(=O)c1ccc(Nc2c([N+](=O)[O-])c(=O)oc3ccccc23)cc1, CCC(=O)Nc1cccc(C(=O)/C=C/c2cc(Br)ccc2OC)c1, CN(Cc1ccccc1)S(=O)(=O)c1nnc(NC(=O)c2ccc(F)cc2)s1, COc1ccc(Nc2ncnc3ccc(Br)cc23)cc1OC, O=C(Nc1nnc(-c2cccs2)o1)c1cccc(Oc2ccccc2)c1, O=C(N/N=C/c1ccc([N+](=O)[O-])s1)c1ccncc1, O=C(Cn1ncc(Cl)c(Cl)c1=O)c1ccc(Cl)cc1, CC(NC(=O)OCc1ccccc1)C(=O)Oc1cc2oc(=O)cc(-c3ccccc3)c2cc1Cl (configuration not stated), O=C(NC1CCCCC1)C(c1cccnc1)N(C(=O)CCl)c1ccccc1Cl (configuration not stated), COc1ccc(-c2nn(-c3ccccc3)cc2/C=N/NC(=O)c2ccc(Br)o2)cc1, Cc1ccc(C(C)C)c(OCc2ccc(C(=O)N/N=C/c3ccc(C(=O)O)cc3)cc2)c1, CCC1Sc2ccc(S(=O)(=O)Nc3ccc(OC)c(OC)c3)cc2NC1=O (configuration not stated), C/C(=N\NC(=O)c1ccc(Cl)c(Cl)c1)c1ccccn1, O=c1c2cc(Cl)ccc2nc(-c2ccc(Cl)c(Cl)c2)n1O, CCOc1cc(/C=C(/C#N)c2ccc(Cl)cc2)cc(Cl)c1OCC(=O)O, Cn1c(Sc2ccc(Br)cc2)c(C=O)c2ccccc21, CCC1CCCCN1S(=O)(=O)c1ccc(C(=O)Nc2nnc(-c3ccccc3Cl)o2)cc1 (configuration not stated), Cc1cc(C(=O)CCl)c(C)n1CCc1ccc(F)cc1, CCc1ccc(-c2nc(CSCC(=O)N3CCN(c4ccccn4)CC3)c(C)o2)cc1, COc1ccc(CNC(=O)c2cc3c(C)nc4ccccc4c3o2)c(OC)c1, O=C(Nc1cccc(S(=O)(=O)N2CCCCC2)c1)c1ccccc1NS(=O)(=O)c1ccc(F)cc1, Cc1[nH]c(=O)c(C(=O)/C=C/c2ccccc2F)c2c1CCCC2, CC1=C(C(=O)OCc2ccc3c(c2)OCO3)C(c2ccc(F)cc2)NC(=O)N1 (configuration not stated), CC(=O)N1CCCc2cc(S(=O)(=O)N3CCCC(C(=O)N4CCN(c5cc(C)ccc5C)CC4)C3)ccc21 (configuration not stated), O=S(=O)(c1ccc2c(c1)OCCO2)N1CCN(c2ncnc3sccc23)CC1, CCCCN(c1ccccc1)c1ncnc(N)c1[N+](=O)[O-], COc1ccccc1-c1cc(C(F)(F)F)nc(S(=O)(=O)CCCC(=O)Nc2cccnc2Cl)n1, CC1=Nc2ccccc2/C1=C/c1sc(=N)n(-c2nccs2)c1O, O=[N+]([O-])c1ccccc1S(=O)(=O)Nc1cccc2cccnc12, Cc1ccc(C(=O)NC(=S)N(C)C2CCCCC2)cc1Br, COc1ccc(C2=Nn3c(nnc3-c3ccncc3)SC2)cc1
